Experiments:
Assay in all cases: yeast three-hybrid, YBZ-1, SC-Leu-His + 0.5 mM 3-AT, 4 days
Details in all cases: tags: N-Gal4 AD-HA kept; label: inside an RPR1-promoter hybrid RNA with tandem MS2 sites; ssRNA
PUM1 PUF domain R5-MHA = PUM1 PUF domain R5-MHA (Homo sapiens, UniProt Q14671 828-1176, C1007M;R1008H;Q1011A)
In short: (§1)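 Matching RNA elements and Pumilio-1 PUF domain libraries, randomized at the three base-contacting residues of every repeat, were co-expressed from a centromeric plasmid in strain YBZ-1 (LexA–MS2 coat fusion, HIS3 reporter). The repeat regions were PCR-amplified and Illumina-sequenced from cells grown four days on SC-Leu (input) or SC-Leu-His + 0.5 mM 3-AT (selection). The interaction score is the log change in variant frequency from input to selection. It is computed in log2, with a pseudocount of 1 for absent variants.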

PUM1 PUF domain R5-QCS = PUM1 PUF domain R5-QCS (Homo sapiens, UniProt Q14671 828-1176, C1007Q;R1008C;Q1011S)
In short: as §1

PUM1 PUF domain R3-RCN = PUM1 PUF domain R3-RCN (Homo sapiens, UniProt Q14671 828-1176, C935R;R936C;Q939N)
In short: as §1

PUM1 PUF domain R4-SNR = PUM1 PUF domain R4-SNR (Homo sapiens, UniProt Q14671 828-1176, N971S;H972N;Q975R)
In short: as §1

PUM1 PUF domain R4-SWP = PUM1 PUF domain R4-SWP (Homo sapiens, UniProt Q14671 828-1176, N971S;H972W;Q975P)
In short: as §1

PUM1 PUF domain R1-ARR = PUM1 PUF domain R1-ARR (Homo sapiens, UniProt Q14671 828-1176, S863A;Q867R)
In short: as §1

PUM1 PUF domain R5-KGS = PUM1 PUF domain R5-KGS (Homo sapiens, UniProt Q14671 828-1176, C1007K;R1008G;Q1011S)
In short: as §1

PUM1 PUF domain R4-GWW = PUM1 PUF domain R4-GWW (Homo sapiens, UniProt Q14671 828-1176, N971G;H972W;Q975W)
In short: as §1

PUM1 PUF domain R4-CYP = PUM1 PUF domain R4-CYP (Homo sapiens, UniProt Q14671 828-1176, N971C;H972Y;Q975P)
In short: as §1

PUM1 PUF domain R4-RNY = PUM1 PUF domain R4-RNY (Homo sapiens, UniProt Q14671 828-1176, N971R;H972N;Q975Y)
In short: as §1

GGCUAGAACUAGUGGAUCCCCCGGCGCCCGGCGGCUCGAGCCCGGGUAAGUGUUAAUAGUCUGCAUGCCGCCGGGCGCCAUGCCUGCAGGUCGACUCUAGAAAACAUG
binding signal (PUM1 PUF domain R5-MHA): 4.69 log2 enrichment (interaction score)
binding signal (PUM1 PUF domain R5-QCS): 0.61 log2 enrichment (interaction score)

GGCUAGAACUAGUGGAUCCCCCGGCGCCCGGCGGCUCGAGCCCGGGUAAGUGUAAUUAGUCUGCAUGCCGCCGGGCGCCAUGCCUGCAGGUCGACUCUAGAAAACAUG
binding signal (PUM1 PUF domain R3-RCN): 2.71 log2 enrichment (interaction score)

GGCUAGAACUAGUGGAUCCCCCGGCGCCCGGCGGCUCGAGCCCGGGUAAGUGUAUAUAGUCUGCAUGCCGCCGGGCGCCAUGCCUGCAGGUCGACUCUAGAAAACAUG
binding signal (PUM1 PUF domain R4-SNR): 2.9 log2 enrichment (interaction score)
binding signal (PUM1 PUF domain R4-SWP): 5.26 log2 enrichment (interaction score)

GGCUAGAACUAGUGGAUCCCCCGGCGCCCGGCGGCUCGAGCCCGGGUAAGUGUAAAUCGUCUGCAUGCCGCCGGGCGCCAUGCCUGCAGGUCGACUCUAGAAAACAUG
binding signal (PUM1 PUF domain R1-ARR): 2.95 log2 enrichment (interaction score)

GGCUAGAACUAGUGGAUCCCCCGGCGCCCGGCGGCUCGAGCCCGGGUAAGUGUCAAUAGUCUGCAUGCCGCCGGGCGCCAUGCCUGCAGGUCGACUCUAGAAAACAUG
binding signal (PUM1 PUF domain R5-KGS): 4.66 log2 enrichment (interaction score)

GGCUAGAACUAGUGGAUCCCCCGGCGCCCGGCGGCUCGAGCCCGGGUAAGUGUAAAUGGUCUGCAUGCCGCCGGGCGCCAUGCCUGCAGGUCGACUCUAGAAAACAUG
binding signal (PUM1 PUF domain R1-ARR): 0.69 log2 enrichment (interaction score)

GGCUAGAACUAGUGGAUCCCCCGGCGCCCGGCGGCUCGAGCCCGGGUAAGUGUAAAUUGUCUGCAUGCCGCCGGGCGCCAUGCCUGCAGGUCGACUCUAGAAAACAUG
binding signal (PUM1 PUF domain R1-ARR): 1.97 log2 enrichment (interaction score)

GGCUAGAACUAGUGGAUCCCCCGGCGCCCGGCGGCUCGAGCCCGGGUAAGUGUACAUAGUCUGCAUGCCGCCGGGCGCCAUGCCUGCAGGUCGACUCUAGAAAACAUG
binding signal (PUM1 PUF domain R4-GWW): 0.85 log2 enrichment (interaction score)
binding signal (PUM1 PUF domain R4-CYP): 6.17 log2 enrichment (interaction score)
binding signal (PUM1 PUF domain R4-SNR): 2.06 log2 enrichment (interaction score)

GGCUAGAACUAGUGGAUCCCCCGGCGCCCGGCGGCUCGAGCCCGGGUAAGUGUGAAUAGUCUGCAUGCCGCCGGGCGCCAUGCCUGCAGGUCGACUCUAGAAAACAUG
binding signal (PUM1 PUF domain R5-QCS): 3.56 log2 enrichment (interaction score)

GGCUAGAACUAGUGGAUCCCCCGGCGCCCGGCGGCUCGAGCCCGGGUAAGUGUAAAUAGUCUGCAUGCCGCCGGGCGCCAUGCCUGCAGGUCGACUCUAGAAAACAUG
binding signal (PUM1 PUF domain R4-GWW): 3.18 log2 enrichment (interaction score)
binding signal (PUM1 PUF domain R4-CYP): 5.36 log2 enrichment (interaction score)
binding signal (PUM1 PUF domain R4-RNY): 3.7 log2 enrichment (interaction score)
binding signal (PUM1 PUF domain R4-SWP): 5.57 log2 enrichment (interaction score)

Reference: publication PMC8384837, “Expanding the binding specificity for RNA recognition by a PUF domain”
